Some test systems named below: DU-145 prostate; K-562 leukemia; MALME-3M melanoma; MDA-MB-231 breast; SF-268 CNS; SF-295 CNS; SF-539 CNS; UACC-257 melanoma; M14 melanoma.
Holding throughout (experiment): NCI-60 one-dose screen, 48 h (100 = growth as untreated, 0 = no growth, -100 = all killed)
What all share (conditions): 10 µM

About 83,000 compounds went through this panel and 20% of them were active in at least one assay; those are over-represented in the sample as a whole.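 Testing used 96-well plates and a 48-hour single-concentration exposure. Example: -40 means 40% of the starting cells died.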 Unmarked numbers belong to inactive results. Calls of active or inactive are those of the source. Rule for the calls: active = growth percent below 10; inactive = the rest.

Take `O=C(NO)c1ccc(CNC(=O)[C@H]2Cc3c([nH]c4ccccc34)[C@H](c3ccccc3)N2)cc1`: the growth in the assay with DU-145 prostate is 29.5%; with K-562 leukemia it was 11.6%; with MALME-3M melanoma it was 15.2%; in the assay on MDA-MB-231 breast, 7.55% (active); with SF-268 CNS, 40.3%; with SF-295 CNS, 17.7%. Further, the growth was 34% in the assay with SF-539 CNS, 21.4% in the assay with UACC-257 melanoma and 27.5% in the assay with M14 melanoma.

On to `CCOC(=O)C(Cc1ccccc1)N1C(=O)/C(=C/N2N=C(c3ccc(OC)cc3)CC2c2ccc3ccccc3c2)SC1=S` (stereo unspecified), for which the growth in the assay with DU-145 prostate is 30.7%; in the assay with K-562 leukemia, 11.9%; in the assay with MALME-3M melanoma it was -27.2% (active); in the assay on MDA-MB-231 breast it was 3.55% (active); with SF-268 CNS it was 30.2%; in the assay on SF-295 CNS it was -78.2% (active). In addition, the growth with SF-539 CNS is -27.2% (active); in the assay with UACC-257 melanoma, 1.02% (active); with M14 melanoma, 7.24% (active).

With `Cc1ccc2nc(-c3ccc(-c4nnc(SCC(=O)Nc5ccc(Cl)cc5)o4)cc3)[nH]c2c1`, the growth with DU-145 prostate is 45%; with K-562 leukemia it was 18%; with MALME-3M melanoma, 26.2%; with MDA-MB-231 breast it was 10.6%; in the assay on SF-268 CNS, 68.6%; in the assay on SF-295 CNS, 21.4%. Moreover, the results for the growth in the assay on SF-539 CNS, with UACC-257 melanoma and in the assay on M14 melanoma were 57%, 102% and 53.6%, respectively.

For `Cc1ccc(-c2cc(C(=O)N=Nc3c(O)[nH]c4ccccc34)c3ccccc3n2)cc1`, the growth with DU-145 prostate is 3.29% (active); with K-562 leukemia, 13.8%; in the assay with MALME-3M melanoma it was 36.5%; in the assay on MDA-MB-231 breast, 2.78% (active); in the assay with SF-268 CNS, 36.4%; in the assay on SF-295 CNS, 94.3%. The growth was -66.2% (active) with SF-539 CNS, 81% with UACC-257 melanoma and 70.5% in the assay with M14 melanoma.

For the compound `COc1cc2c3c(n(CCCNCCO)c(=O)c2cc1OC)-c1nc2c(cc1C3=O)OCO2`, the growth with DU-145 prostate is 6.05% (active); with K-562 leukemia, 10.7%; with MALME-3M melanoma it was 46.7%; with MDA-MB-231 breast it was 1.28% (active); with SF-268 CNS, 19.1%; in the assay on SF-295 CNS, -8.95% (active). Moreover, the growth is -57.1% (active) in the assay on SF-539 CNS, 80.2% in the assay with UACC-257 melanoma and 23.7% in the assay with M14 melanoma.

With `CCOC(=O)C1=C(N)N(c2ccccc2)C2=C(C(=O)CC(C)(C)C2)C1c1ccc(Cl)cc1` (stereo unspecified), the growth in the assay on DU-145 prostate is 58.3%; in the assay on K-562 leukemia, 18.3%; in the assay with MALME-3M melanoma it was 15.9%; with MDA-MB-231 breast, 53%; in the assay on SF-268 CNS it was 58%; in the assay with SF-295 CNS, 21.3%. The growth with SF-539 CNS is 36.2%; in the assay with UACC-257 melanoma it was 28%; in the assay with M14 melanoma, 28.2%.

On to `Oc1ccc(/C=C2\CCCc3cc4ccc(O)cc4[o+]c32)c(O)c1`, for which the growth is 8.58% (active) with DU-145 prostate; 41.5% in the assay with K-562 leukemia; 45.1% with MALME-3M melanoma; -27.4% (active) in the assay on MDA-MB-231 breast; 69.6% in the assay on SF-268 CNS; 90.1% in the assay with SF-295 CNS. Further, the growth is -15% (active) in the assay on SF-539 CNS, 69% in the assay on UACC-257 melanoma and 43.2% with M14 melanoma.

Regarding `CC1(c2ccccc2)NC(=O)N(CC(=O)Nc2ccc(C(=O)/C=C/c3ccccc3)cc2)C1=O` (stereo unspecified), the growth is 62.1% with DU-145 prostate; 22.4% in the assay with K-562 leukemia; 77.6% in the assay on MALME-3M melanoma; 67.7% in the assay with MDA-MB-231 breast; 52.2% in the assay on SF-268 CNS; 50.9% with SF-295 CNS. Besides, the growth in the assay on SF-539 CNS was 43.3%; with UACC-257 melanoma, 63.5%; in the assay with M14 melanoma, 48.2%.

Take `Nc1nc(-c2ccccc2)cs1`: the growth was 66.7% in the assay on DU-145 prostate; 28.2% in the assay on K-562 leukemia; 74.4% in the assay with MALME-3M melanoma; 61.8% in the assay with MDA-MB-231 breast; 48.3% with SF-268 CNS; 37.7% in the assay with SF-295 CNS. The growth in the assay with SF-539 CNS is 53.4%; in the assay with UACC-257 melanoma, 81.9%; with M14 melanoma it was 72.2%.

For `COc1ccc(OC)c(-c2cc(-c3c[nH]c4ccccc34)nc(N)c2C#N)c1`, the growth is 13% with DU-145 prostate; 8.61% (active) in the assay with K-562 leukemia; -3.02% (active) in the assay on MALME-3M melanoma; 12.8% in the assay on MDA-MB-231 breast; 9.75% (active) in the assay with SF-268 CNS; -69.4% (active) in the assay with SF-295 CNS. The growth in the assay on SF-539 CNS was -60.3% (active); in the assay with UACC-257 melanoma it was 22.4%; in the assay with M14 melanoma, -8.47% (active).

As for `CN1C(=O)N(C)C2SC(N/N=C/c3cccs3)=NC21` (stereo unspecified), the growth in the assay on DU-145 prostate is 49.5%; with K-562 leukemia, 11.8%; in the assay with MALME-3M melanoma, 24.6%; with MDA-MB-231 breast, 27.3%; in the assay on SF-268 CNS, 35.7%; in the assay on SF-295 CNS, 7.99% (active). Besides, the growth in the assay with SF-539 CNS was 4.32% (active); in the assay on UACC-257 melanoma, 50.3%; with M14 melanoma it was 7.65% (active).

With `COc1ccc(/C(CSc2nnc(-c3c[nH]c4ccccc34)n2-c2ccccc2)=N/O)cc1`, the growth with DU-145 prostate was 43%; in the assay with K-562 leukemia, 18.7%; in the assay on MALME-3M melanoma, 73.1%; in the assay on MDA-MB-231 breast, 60.7%; in the assay on SF-268 CNS, 48.5%; in the assay on SF-295 CNS it was 21%. Further, the growth in the assay with SF-539 CNS was 57.3%; with UACC-257 melanoma, 50.1%; with M14 melanoma, 28.9%.

As to `COc1cc(/C=C/C(=O)c2ccc(NC(=O)CN3C(=O)NC(C)(c4ccccc4)C3=O)cc2)cc(OC)c1OC` (stereo unspecified), the growth with DU-145 prostate is 12.4%; in the assay with K-562 leukemia it was 16%; in the assay with MALME-3M melanoma, 69.5%; in the assay with MDA-MB-231 breast, 26.5%; in the assay on SF-268 CNS, 23%; with SF-295 CNS it was 46.7%. Moreover, the growth in the assay on SF-539 CNS is -50.4% (active); with UACC-257 melanoma, 52.6%; in the assay with M14 melanoma, 46.8%.

Take `CC(=O)C1=C(C)NC(SCC(=O)Nc2ccc(S(=O)(=O)Nc3cc(C)on3)cc2)=NC1c1ccccc1` (stereo unspecified): the growth in the assay on DU-145 prostate is 109%; in the assay with K-562 leukemia it was 104%; with MALME-3M melanoma, 100%; in the assay with MDA-MB-231 breast, 110%; in the assay on SF-268 CNS, 107%; in the assay on SF-295 CNS, 106%. The growth in the assay on SF-539 CNS was 101%; in the assay with UACC-257 melanoma, 103%; in the assay on M14 melanoma, 108%.

The record behind these values is PubChem BioAssay (NCI).
